The list is not random: actives were taken first. Their share in the collection is about 2.2%.
TMEM16A inh = TMEM16A chloride channel inhibitors, primary screen, cell-based, HTS; Anoctamin-1 (Mus musculus), Q8BHY3; HEK293 TMEM16A/YFP iodide influx fluorescence, ionomycin; normalized B-score (activity score, 25-100; higher = stronger inhibition) at 10 µM; hit rate 1.2% among 310,000; AID 588511, 2011;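 active = ratio plate-corrected score three or more library SD toward inhibition, starting fluorescence score within five deviations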;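 also: score derived from kinetic fluorescence span divided by baseline fluorescence per well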
NTR1 ag = agonists of human NTR1, primary screen, imaging, U2OS cells, beta-arrestin-GFP, high content; Neurotensin receptor type 1 (Homo sapiens), P30989; activation, % at 20 µM; hit rate 0.17% among 330,000; NTR1-U2OS beta-arrestin-GFP spot imaging, agonist mode;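 active = activation at or above 40% of the spot to cytoplasm intensity ratio, with at least 20 cells analyzed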;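 also: 0% = DMSO without peptide and 100% = 100 nM NTR1 peptide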
CHO-K1 Ca PAM = nonselective calcium activators in parental CHO-K1 cells, primary screen, counter-screen for M1 PAM project, cell-based, Fluo-8 calcium fluorescence, full deck, 1536-well | ATP EC20; 0% at ATP EC20, 100% at ATP max | activation, % at 3 µM | hit rate 0.02% among 360,000 | AID 602247, 2012;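 active = activation above the run cutoff, the mean activation of all test compounds plus 3 SD, cut at about 40% in these data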;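 also: peak over basal fluorescence ratio in a 140 s read after ATP addition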
TMEM16A act = TMEM16A chloride channel activators or potentiators, primary screen, cell-based, HTS. hit rate 0.3% among 340,000. AID 623877, 2012. B-score at 10 µM. HEK293 TMEM16A/YFP-H148Q/I152L, iodide quench fluorescence; stronger effect = lower value;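 active = fluorescence-ratio B-score plate-corrected deviation score at least 3 library SD below zero, with starting fluorescence score within 5 deviations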;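 also: channel opened by trigger with iodide after compound preincubation; score built on the fluorescence ratio of max minus min over baseline; more negative score means more quench and so TMEM16A activation or potentiation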
CHO-K1 Ca antag = counter-screen for M1 antagonists: effect in parental CHO-K1 cells; ATP-induced calcium, Fluo-8 fluorescence; inhibition, % at 3 µM; hit rate 0.6% among 360,000;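 active = inhibition above a per-plate cutoff, the plate's mean sample inhibition plus 3 SD, cut at about 24% in these data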;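 also: 0% = DMSO plus EC80 ATP and 100% = DMSO alone without ATP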
CHO-K1 Ca ag = counter-screen for M1 agonists: effect in parental CHO-K1 cells; Fluo-8 calcium fluorescence; scaled to maximal ATP response, vehicle zero; hit rate 0.48% among 360,000; activation, % at 3 µM; in the data active = activation above about 15%;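 also: untransfected CHO-K1 host cells lacking M1 receptor as counterscreen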
Active calls of the source: *.

For COc1ccc2[nH]c3c(=O)n(/N=C/[C@H]4C(C)C=C(C)CC4C)c(=O)[nH]c3c2c1 (stereo partly specified) the results were TMEM16A inh inactive, NTR1 ag 3, CHO-K1 Ca PAM 20, TMEM16A act -16*, CHO-K1 Ca antag -9 and CHO-K1 Ca ag 1.
For COc1cc(NC(=O)C2(C)CCCN2C)cc(OC)c1OC (stereo unspecified) the results were CHO-K1 Ca PAM -14, CHO-K1 Ca antag 28* and CHO-K1 Ca ag 0.
`O=C(/C=C/NCC(=O)c1ccccc1)c1ccc(Br)cc1` gave TMEM16A inh inactive, NTR1 ag -1, CHO-K1 Ca PAM 21, TMEM16A act inactive, CHO-K1 Ca antag -9 and CHO-K1 Ca ag 1.
Screening CN1CCN(C2=C(Cl)C(=O)c3ccccc3C2=O)CC1 returned CHO-K1 Ca PAM 7, TMEM16A act inactive, CHO-K1 Ca antag -1 and CHO-K1 Ca ag 0.
O=C(Nc1ncc(S(=O)(=O)c2ccc([N+](=O)[O-])cc2)s1)c1cccnc1 was read as TMEM16A inh inactive, NTR1 ag 2, CHO-K1 Ca PAM -1, TMEM16A act inactive, CHO-K1 Ca antag -2 and CHO-K1 Ca ag 8.
Screening Cc1nn(-c2ccccc2)nc1CNC(=O)c1ncoc1-c1ccccc1 returned TMEM16A inh inactive, NTR1 ag 1, CHO-K1 Ca PAM 16, TMEM16A act -5.6*, CHO-K1 Ca antag -4 and CHO-K1 Ca ag 8.
Screening Cc1ccc(C(=O)Nc2ccc(Cc3ccncc3)cc2)cc1[N+](=O)[O-] returned TMEM16A inh 100*, NTR1 ag 0, CHO-K1 Ca PAM 0, TMEM16A act inactive, CHO-K1 Ca antag 8 and CHO-K1 Ca ag 12.
`O=C1c2ccccc2C(c2nnnn2-c2ccc3c(c2)OCCO3)N1CCc1ccccc1F` (stereo unspecified) gave CHO-K1 Ca PAM 7, CHO-K1 Ca antag -19 and CHO-K1 Ca ag 2.
CCCCn1nnnc1C(c1cc2ccccc2o1)N1CCN(CC(=O)N2CCCC2)CC1 (stereo unspecified) was read as CHO-K1 Ca PAM 9, CHO-K1 Ca antag -25 and CHO-K1 Ca ag 1.
`CCCCCc1nc2sc3c(c2c(=O)n1NC(=O)c1ccc([N+](=O)[O-])cc1)CC(C)(C)OC3` gave TMEM16A inh 25*, NTR1 ag 3, CHO-K1 Ca PAM 0, TMEM16A act inactive, CHO-K1 Ca antag 21 and CHO-K1 Ca ag 12.
Screening Cc1cc(NC(=O)CSc2nnc(-c3ccccc3F)n2N)no1 returned NTR1 ag 0, CHO-K1 Ca PAM 5, TMEM16A act inactive, CHO-K1 Ca antag -12 and CHO-K1 Ca ag 1.
For CS(=O)(=O)N1CCN(c2ccccc2NC(=O)c2ccc3ccccc3c2)CC1 the results were TMEM16A inh inactive, NTR1 ag 3, CHO-K1 Ca PAM 1, TMEM16A act inactive, CHO-K1 Ca antag 2 and CHO-K1 Ca ag 2.
`CCc1ccc(NC(=O)C(CC)c2ccccc2)cc1` (stereo unspecified) gave TMEM16A inh inactive, NTR1 ag 3, CHO-K1 Ca PAM 24, TMEM16A act inactive, CHO-K1 Ca antag -4 and CHO-K1 Ca ag 19*.
CCCCC[C@H](O)/C=C/C1C(=O)C=C[C@H]1C/C=C\CCCC(=O)OC (stereo partly specified) was read as CHO-K1 Ca PAM 9, CHO-K1 Ca antag -8 and CHO-K1 Ca ag 6.
Screening CN1C(=O)c2cccc3c(S(N)(=O)=O)ccc1c23 returned TMEM16A inh inactive, NTR1 ag -1, CHO-K1 Ca PAM 13, TMEM16A act inactive, CHO-K1 Ca antag 0 and CHO-K1 Ca ag 16*.
Screening O=C(/C=C/c1ccccc1Cl)c1ccc(O)cc1 returned TMEM16A inh inactive, NTR1 ag 2, CHO-K1 Ca PAM -16, TMEM16A act inactive, CHO-K1 Ca antag -9 and CHO-K1 Ca ag 4.
For COCCNC(=O)COc1ccc(Br)cc1Cl the results were TMEM16A inh 100*, NTR1 ag 2, CHO-K1 Ca PAM 13, TMEM16A act inactive, CHO-K1 Ca antag -8 and CHO-K1 Ca ag 0.
Screening O=C(c1cnc(Cl)c(Cl)c1)N1CCN(S(=O)(=O)c2cccs2)CC1 returned CHO-K1 Ca PAM 8, CHO-K1 Ca antag -3 and CHO-K1 Ca ag 1.
`COC(=O)[C@@]1(Cc2ccc(F)cc2)[C@H]2c3cc(C(=O)N(C)C)n(CCc4c[nH]c5ccc(O)cc45)c3C[C@H]2CN1C(=O)c1ccccc1` gave CHO-K1 Ca PAM 18, CHO-K1 Ca antag -10 and CHO-K1 Ca ag 4.
For Oc1ccc2ccccc2c1Br the results were TMEM16A inh inactive, NTR1 ag -1, CHO-K1 Ca PAM -9, TMEM16A act inactive, CHO-K1 Ca antag 24* and CHO-K1 Ca ag 0.
Cc1ccnc2nc(C(=O)OCCOc3ccccc3)nn12 was read as TMEM16A inh inactive, NTR1 ag 1, CHO-K1 Ca PAM 10, TMEM16A act inactive, CHO-K1 Ca antag -9 and CHO-K1 Ca ag 1.
`CC(C)S(=O)(=O)c1csc(C(=O)Nc2ccc(F)cc2)c1N` gave TMEM16A inh inactive, NTR1 ag -1, CHO-K1 Ca PAM 14, TMEM16A act inactive, CHO-K1 Ca antag 4 and CHO-K1 Ca ag 21*.
`CCOC(=O)c1c(NC(=O)c2cc(CC(C)C)on2)sc(C(C)=O)c1C` gave TMEM16A inh inactive, NTR1 ag 2, CHO-K1 Ca PAM 7, TMEM16A act inactive, CHO-K1 Ca antag 6 and CHO-K1 Ca ag 0.
Cc1ccnc(NC(=O)C2CCN(S(=O)(=O)c3ccc4c(c3)CC(C)N4C(=O)C3CCC3)CC2)c1 (stereo unspecified) was read as TMEM16A inh 25*, NTR1 ag 0, CHO-K1 Ca PAM 3, TMEM16A act inactive, CHO-K1 Ca antag -8 and CHO-K1 Ca ag 6.
CCn1c(SCC(=O)NNC(=S)Nc2ccc(C)cc2)nnc1-c1ccc(Cl)cc1 was read as TMEM16A inh inactive, NTR1 ag 0, CHO-K1 Ca PAM 27, TMEM16A act inactive, CHO-K1 Ca antag -5 and CHO-K1 Ca ag 16*.
For COc1ccc(CNC(=O)C2CCN(C(=O)c3ccc(F)cc3)CC2)cc1OC the results were NTR1 ag 3, CHO-K1 Ca PAM 2, TMEM16A act inactive, CHO-K1 Ca antag -1 and CHO-K1 Ca ag 0.
Screening COc1ccc(CNC(=O)COC(=O)CN2C(=O)C3CC=CCC3C2=O)cc1 (stereo unspecified) returned NTR1 ag 1, CHO-K1 Ca PAM -5, TMEM16A act inactive, CHO-K1 Ca antag 2 and CHO-K1 Ca ag 0.

Bioassay records from PubChem BioAssay.
